Results reported in paper PMC7826789 (International Journal of Molecular Sciences, 2021).

Columns and labels:
Conditions in all cases: Compound Concentration (nM):1000
[1] = tested on: T1, DLK
T1 construct: gene MAP3K12

[2] = tested on: T2, DMPK2
T2 construct: gene CDC42BPG

[3] = tested on: DMPK
[4] = tested on: T3, DRAK1
T3 construct: gene STK17A

[5] = tested on: T4, DRAK2
T4 construct: gene STK17B

[6] = tested on: DYRK1A
[7] = tested on: DYRK1B
[8] = tested on: DYRK2
[9] = tested on: EGFR(E746-A750del)
[10] = tested on: EGFR(G719C)
[11] = tested on: EGFR(G719S)
[12] = tested on: EGFR(L747-E749del, A750P)
[13] = tested on: EGFR(L747-S752del, P753S)
[14] = tested on: EGFR(L747-T751del,Sins)
[15] = tested on: EGFR(L858R)
[16] = tested on: EGFR(L858R,T790M)
[17] = tested on: EGFR(L861Q)
[18] = tested on: EGFR(S752-I759del)
[19] = tested on: EGFR(T790M)
[20] = tested on: EGFR
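Note: KINOMEscan scanMAX binding as percent activity remaining versus control; lower means stronger binding.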

| Compound | Percent Control [1] [%] | Percent Control [2] [%] | Percent Control [3] [%] | Percent Control [4] [%] | Percent Control [5] [%] | Percent Control [6] [%] | Percent Control [7] [%] | Percent Control [8] [%] | Percent Control [9] [%] | Percent Control [10] [%] | Percent Control [11] [%] | Percent Control [12] [%] | Percent Control [13] [%] | Percent Control [14] [%] | Percent Control [15] [%] | Percent Control [16] [%] | Percent Control [17] [%] | Percent Control [18] [%] | Percent Control [19] [%] | Percent Control [20] [%] |
| --- | --- | --- | --- | --- | --- | --- | --- | --- | --- | --- | --- | --- | --- | --- | --- | --- | --- | --- | --- | --- |
| O=C1Nc2ccc(C(=O)c3ccco3)cc2C1=Cc1cc(Cl)c(O)c(Cl)c1 [GW406108X] | 42 | 100 | 100 | 80 | 32 | 0.4 | 1.9 | 41 | 86 | 73 | 58 | 100 | 94 | 91 | 100 | 92 | 57 | 81 | 77 | 100 |
| COc1ccccc1-c1cc(/C=C2\C(=O)Nc3ncc(Br)cc32)cc(Br)c1O [GW442130X] | 100 | 100 | 100 | 85 | 100 | 59 | 68 | 95 | 100 | 100 | 100 | 100 | 88 | 100 | 100 | 85 | 100 | 100 | 72 | 100 |
| Cl.O=C(Nc1ccc(Oc2ccc3[nH]c(NC(=O)c4ccco4)nc3c2)cc1)Nc1cc(C(F)(F)F)ccc1F [GW683134A] | 86 | 82 | 100 | 100 | 100 | 100 | 93 | 83 | 92 | 100 | 92 | 69 | 78 | 100 | 91 | 100 | 89 | 97 | 84 | 92 |
| C/C(Nc1ccc(S(N)(=O)=O)cc1)=C1/C(=O)Nc2ccccc21 [GW335962X] | 73 | 97 | 99 | 100 | 97 | 77 | 93 | 46 | 100 | 91 | 63 | 93 | 82 | 100 | 100 | 95 | 68 | 100 | 74 | 100 |
| CCc1ccc(Oc2nccc(-c3c(-c4ccc(F)cc4)ncn3C3CCNCC3)n2)cc1 [SB-242719] | 100 | 2.1 | 100 | 77 | 55 | 95 | 98 | 76 | 46 | 69 | 61 | 48 | 91 | 71 | 49 | 73 | 58 | 85 | 52 | 48 |
| COc1ccc(COc2ccc(Cc3cnc(N)nc3N)cc2OC)cc1 [GW632580X] | 97 | 100 | 100 | 100 | 100 | 88 | 100 | 81 | 100 | 85 | 61 | 100 | 75 | 99 | 86 | 98 | 61 | 85 | 69 | 92 |
| CCS(=O)(=O)c1ccc(OC)c(Nc2ncc(-c3cccc(F)c3)o2)c1 [GW621970X] | 71 | 100 | 100 | 100 | 100 | 61 | 67 | 41 | 73 | 100 | 92 | 72 | 75 | 84 | 92 | 100 | 79 | 73 | 100 | 85 |
| COC(=O)Nc1nc2ccc(Oc3ccc(NC(=O)Nc4cc(C(F)(F)F)ccc4F)cc3)cc2s1.Cl [GW693917A] | 64 | 73 | 100 | 100 | 99 | 82 | 100 | 62 | 88 | 98 | 83 | 86 | 95 | 100 | 78 | 95 | 100 | 100 | 68 | 90 |
| Nc1ncnc2occ(-c3ccc(NC(=O)Nc4cc(C(F)(F)F)ccc4F)cc3)c12 [GW770249X] | 90 | 96 | 100 | 100 | 96 | 100 | 100 | 86 | 91 | 89 | 87 | 88 | 93 | 100 | 100 | 96 | 79 | 89 | 80 | 100 |
| COc1cc(C)c(N(C)C(=O)CN(C)C)cc1Nc1nc(Nc2cccc(F)c2C(N)=O)c2cc[nH]c2n1 [GSK2219385] | 80 | 99 | 84 | 88 | 83 | 60 | 100 | 100 | 100 | 98 | 75 | 98 | 100 | 100 | 89 | 100 | 82 | 100 | 56 | 87 |
| CC1=C(C(=O)Nc2ccc3[nH]ncc3c2)C(c2ccc3ccccc3c2)CC(=O)N1 (stereo not shown) [GSK270822A] | 68 | 94 | 100 | 95 | 84 | 92 | 83 | 66 | 100 | 53 | 100 | 100 | 100 | 100 | 100 | 55 | 83 | 100 | 56 | 100 |
| CCn1c(-c2nonc2N)nc2c(C#CC(C)(C)O)nc(OCCNC)cc21.Cl [GSK949675] | 86 | 100 | 100 | 100 | 100 | 70 | 100 | 87 | 97 | 100 | 100 | 92 | 100 | 100 | 100 | 100 | 100 | 100 | 85 | 96 |
| CN(C)c1cc2c(Nc3ccc4c(cnn4Cc4ccccc4)c3)ncnc2cn1 [GW282974X] | 82 | 48 | 95 | 69 | 100 | 93 | 100 | 73 |  |  |  |  |  |  |  |  |  |  |  |  |
| COc1cccc(-c2c[nH]c3c(N/N=C/c4ccncc4)ncnc23)c1 [GW814408X] | 87 | 82 | 100 | 17 | 32 | 7.6 | 24 | 8.3 | 12 | 27 | 32 | 18 | 16 | 35 | 23 | 30 | 41 | 41 | 53 | 30 |
| Cl.O=C(Nc1ccc(Oc2ccc3[nH]c(NC(=O)c4ccccc4)nc3c2)cc1)Nc1cc(C(F)(F)F)ccc1F [GW709042A] | 77 | 86 | 100 | 100 | 100 | 100 | 100 | 97 | 94 | 71 | 57 | 100 | 91 | 82 | 100 | 93 | 60 | 87 | 82 | 100 |
| Cl.O=C(O[C@H]1CN[C@H](C#Cc2cc3ncnc(Nc4ccc5c(cnn5Cc5ccccc5)c4)c3s2)C1)N1CCOCC1 [GSK200398A] | 71 | 100 | 100 | 89 | 99 | 76 | 100 | 84 | 38 | 0.1 | 2 | 66 | 20 | 24 | 9.2 | 87 | 0.3 | 3.1 | 44 | 25 |
| COc1cc(/C=N/Nc2ncnc3[nH]ncc23)ccc1O [GW578748X] | 71 | 100 | 100 | 7 | 9.9 | 12 | 69 | 2.5 | 90 | 52 | 62 | 78 | 100 | 78 | 90 | 72 | 64 | 86 | 48 | 75 |
| NS(=O)(=O)c1ccc(N/N=C2\C(=O)Nc3ccc(Cl)cc32)cc1 [GW280670X] | 96 | 100 | 100 | 100 | 100 | 100 | 100 | 93 | 100 | 100 | 100 | 100 | 100 | 100 | 100 | 100 | 87 | 87 | 100 | 100 |
| COc1cccc(-n2ncc3c(N/N=C/c4ccncc4)ncnc32)c1 [GW784752X] | 82 | 100 | 100 | 73 | 87 | 18 | 95 | 17 | 75 | 90 | 59 | 96 | 81 | 100 | 75 | 96 | 77 | 87 | 100 | 75 |
| COc1ccc2c(-c3ccnc(Nc4cccc(OC(F)(F)F)c4)n3)cnn2n1 [GW810372X] | 92 | 100 | 100 | 81 | 100 | 35 | 13 | 45 | 99 | 97 | 73 | 100 | 98 | 100 | 100 | 100 | 75 | 100 | 82 | 100 |
